Measurements from PubChem BioAssay (Tox21).
Results filed as inconclusive are left out. Entries that show only a call come without a potency. Calls of active or inactive are those of the source. Calls come from the whole dose curve; as a rule, active = well fitted inhibition curve with a large enough effect in the signal ratio in the repeat runs, with a control signal flat; inconclusive = weak or mixed curves, or effect the other way; inactive = flat fitted curve, though single readings scatter; the % refers to the signal ratio.

Target: D(2) dopamine receptor (Homo sapiens) (UniProt P14416)
Sequence (P14416 whole entry, looked up): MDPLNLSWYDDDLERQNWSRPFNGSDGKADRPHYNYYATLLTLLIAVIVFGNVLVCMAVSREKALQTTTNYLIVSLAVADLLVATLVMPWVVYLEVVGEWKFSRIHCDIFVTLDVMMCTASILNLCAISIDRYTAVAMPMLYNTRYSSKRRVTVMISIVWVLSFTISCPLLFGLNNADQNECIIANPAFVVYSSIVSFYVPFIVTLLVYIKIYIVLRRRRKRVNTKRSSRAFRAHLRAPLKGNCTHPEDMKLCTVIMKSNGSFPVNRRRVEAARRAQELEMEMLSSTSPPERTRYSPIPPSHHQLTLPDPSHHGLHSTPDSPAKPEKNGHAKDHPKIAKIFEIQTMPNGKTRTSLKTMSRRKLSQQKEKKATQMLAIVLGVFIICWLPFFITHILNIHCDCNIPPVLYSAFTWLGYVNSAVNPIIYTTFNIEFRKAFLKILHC
Test: Dopamine D2 receptor (DRD2) small molecule antagonists, cell-based qHTS assay (AID 1963595)
Settings: HEK293-DRD2 cAMP HTRF antagonist mode; series mostly up to 92.4 µM
Text: National Center for Advancing Translational Sciences [NCATS]
Division of Preclinical Innovation [DPI]
U.S. Environmental Protection Agency [EPA]
National Institutes of Environmental Health Sciences [NIEHS]
National Toxicology Program [NTP]
U.S. Food and Drug Administration [FDA]
DRD2 is the D2 subtype of the dopamine receptor, which is coupled to Gi subtype of G protein-coupled receptor. This G protein-coupled receptor inhibits adenylyl cyclase activity. The DRD2-HEK293 cell line stably expressing D2 dopamine receptor can be used for screening agonists and antagonists of interactions between D2 and its ligands. The Hek293-DRD2 cAMP assay is based on HTRF technology. It measures changes of cAMP accumulation in response to Gi coupled GPCR activation or inhibition.
Tox21 Assay Protocol Summary:
DRD2-Hek293 cells were dispensed at 600 cells/3uL/well in 1536-well white plates using a Multidrop Dispenser. After the assay plates were incubated at a 37 C/5% CO2 incubator for 24 h, 1 uL of Ro20-1724 at final concentration of 0.1 mM was transferred to the assay plate by a Flying Reagent Dispenser. Following Ro20-1724 addition, 23 nL of compound dissolved in DMSO, positive controls or DMSO only was added to the assay plates via Wako pintool station. The assay plates were incubated at room temperature for 10 min. Next, 1 uL of mixture of NKH477 (final concentration at 200 nM) and quinpirole (final concentration at 12 nM) was added into the plates. After the assay plates were incubated at room temperature for an additional 30 min, 2.5 ul/well of cAMP-d2 and 2.5 ul/well of anti-cAMP-cryptate were added respectively into the assay plates using a Flying Reagent Dispenser. The plates were incubated at room temperature for 1 h. The fluorescence intensity in the plates was measured at 340 nm excitation and 665 & 620 nm emission by an Envision plate reader.
Potency is the fitted concentration of half-maximal effect.

Structure (SMILES)	Potency	activity change, negative = inhibition
CC(CN1CC(=O)NC(=O)C1)N1CC(=O)NC(=O)C1 (stereo not given)	inactive	
C=CCCCCCCCCC(=O)OCC	inactive	
C/C=C(\C)C#N	inactive	
CC(=O)OCC(C)C	inactive	
CCC(C)c1cc([N+](=O)[O-])cc([N+](=O)[O-])c1OC(=O)OC(C)C (stereo not given)	inactive	
c1ccc(-c2nn[nH]n2)cc1	inactive	
CC1(C)CC(OC(=O)CCCCCCCCC(=O)OC2CC(C)(C)NC(C)(C)C2)CC(C)(C)N1		0.47% [at 18.9 µM] (inactive)
Cc1ccco1	inactive	
CC(C)(O)CCCC1=CCC(C=O)CC1 (stereo not given)	inactive	
CN(C(=O)C(Cl)Cl)c1ccc(OC(=O)c2ccco2)cc1	inactive	
CC(c1cc(C(C)(C)C)cc(C(C)(C)C)c1O)c1cc(C(C)(C)C)cc(C(C)(C)C)c1O	inactive	
CCCCN1CCCC1C(=O)Nc1c(C)cc(C)cc1C (stereo not given)	inactive	
C=CC/C=C/C/C=C/C/C=C/C	inactive	
NS(=O)(=O)c1ccc(Cl)c(S(N)(=O)=O)c1	inactive	
CN1C(=O)N(C)C(O)C1O (stereo not given)	inactive	
CCOC(=O)C(C)O (stereo not given)	inactive	
C=CC1CO1 (stereo not given)	inactive	
CCOC(=O)/C=C/C(=O)OCC	inactive	
C=C[C@@H](C)CCC=C(C)C	inactive	
CO[Si](CCCS)(OC)OC	inactive	

Structure (SMILES)	Potency	activity change, negative = inhibition
CCCCCCCC[P+](CCCCCCCC)(CCCCCCCC)CCCCCCCC	13.6 µM (active)	
OC1CCCc2ccccc21 (stereo not given)	inactive	
Clc1nc(C(Cl)(Cl)Cl)c(Cl)c(Cl)c1Cl	inactive	
Oc1ccc(Nc2ccccc2)cc1	inactive	
CC(C)(O)CCc1ccccc1	inactive	
CCCCCN(CCCOC)C(=O)C(CCC(=O)O)NC(=O)c1ccc(Cl)c(Cl)c1 (stereo not given)	inactive	
Cc1ccc2c(c1[N+](=O)[O-])C(=O)c1ccccc1C2=O	inactive	
Nc1nc(CC(=O)O)cs1	inactive	
Cc1[nH]cnc1CN1CCc2c(c3ccccc3n2C)C1=O	inactive	
CC(C)C1OCCN1CCOC(=O)NCCCCCCNC(=O)OCCN1CCOC1C(C)C (stereo not given)	inactive	
CC(C(=O)O)c1ccc(C(=O)c2ccccc2)s1 (stereo not given)	inactive	
Nc1c2c(nc3ccccc13)CCCC2O (stereo not given)	inactive	
C=Cc1ccccc1C=C	inactive	
O=C1CCCc2c(O)cccc21	inactive	
CCCCCCCC(=O)OCC	inactive	
Nc1ccc(C(=O)OCC(O)CO)cc1 (stereo not given)	inactive	
O=C1[C@H](CC[C@H](O)c2ccc(F)cc2)[C@@H](c2ccc(O)cc2)N1c1ccc(F)cc1	inactive	
O=S(O)(O)=S		-2.62% [at 8.38 µM] (inactive)
O=S(=O)(O)c1ccc(O)c2ncccc12	inactive	
CC[N+]1(CC)CCC(=C(c2ccccc2)c2ccccc2)C1C (stereo not given)	inactive	
